# Activity calls are given as the source filed them. The call rests on the fitted dose curve; in most records, active means well fitted activation curve with a large enough effect; inconclusive means small, poorly fitted or top-dose-only effect; inactive means no such curve, though single readings can be large or run the other way. Residues, ends and D or L forms follow the SMILES beside them. *: point of attachment. Cbz = O=C(OCc1ccccc1)*
# Target: Cytochrome P450 3A4 (Homo sapiens) (UniProt P08684)
# Sequence (P08684 whole entry, looked up): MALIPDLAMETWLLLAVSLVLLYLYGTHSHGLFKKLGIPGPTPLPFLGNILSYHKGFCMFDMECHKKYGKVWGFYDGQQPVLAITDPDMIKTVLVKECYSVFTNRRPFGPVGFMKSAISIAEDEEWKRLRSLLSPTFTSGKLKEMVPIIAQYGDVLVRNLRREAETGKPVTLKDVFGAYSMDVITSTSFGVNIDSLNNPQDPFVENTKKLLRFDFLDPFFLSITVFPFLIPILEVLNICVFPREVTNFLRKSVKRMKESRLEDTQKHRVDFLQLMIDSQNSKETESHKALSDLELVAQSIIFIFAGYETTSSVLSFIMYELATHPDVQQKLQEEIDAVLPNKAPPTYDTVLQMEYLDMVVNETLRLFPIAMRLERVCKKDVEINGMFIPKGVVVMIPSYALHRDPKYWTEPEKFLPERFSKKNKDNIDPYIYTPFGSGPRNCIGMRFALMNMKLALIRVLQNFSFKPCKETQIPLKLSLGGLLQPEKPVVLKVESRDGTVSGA
# Assay: qHTS Assay for Activators of Cytochrome P450 3A4 (AID 885); further: nearly all actives have a fitted effect of over 65% in size
# Conditions: recombinant CYP3A4, Luciferin-PPXE luminescence, 60 min; series mostly up to 57.1 µM; activity change, positive = activation: at the top concentration
# Method: NIH Molecular Libraries Screening Centers Network [MLSCN]
# NIH Chemical Genomics Center [NCGC]
# The P450 gene superfamily is involved in the metabolism and clearance of xenobiotics. This assay used human CYP3A4 to measure the dealkylation of luciferin-6' phenylpiperazinylyl (Luciferin-PPXE; […]) to luciferin. The luciferin is then measured by luminescence after the addition of a luciferase detection reagent. Luciferin-PPXE concentration in the assay was equal to its KM for CYP3A4. Inhibitors and some substrates limit the production of luciferin, and decrease measured luminescence; activators increase the production of luciferin and luminescence.
# NCGC Assay Protocol Summary:
# Two uL of enzyme and substrate mix (final concentrations: 20nM CYP3A4, 25uM Luciferin-PPXE, 200mM KPO4) were dispensed into a white, solid bottom 1536-well microtiter plate. 23nL of compound was transferred by a pin tool. The plate was incubated at RT for 10 min. Two uL of an NADPH regeneration solution (Promega supplied reagent) was dispensed and the reaction was allowed to continue for 60 min at RT. Then the reaction was stopped by reconstituted luciferin detection buffer. After another 20 min of incubation the plate was read on the ViewLux (Perkin Elmer) at 60 sec exposure and 2x2 binning. This protocol was carried out with Promega-Glo reagents and further information can be found at http://www.promega.com/tbs/tb325/tb325.pdf. Data were normalized to the to AC100 inhibition (57 uM ketoconazole).
# Keywords: P450, CYP2D6, Luciferase, MLSMR, MLSCN, NIH Roadmap, qHTS, NCGC
# Potency means the concentration at half of the fitted maximal effect.
Compound,"activity change, positive = activation",Potency
CNC(=O)c1cc2c(cn1)[nH]c1ccccc12,-36.3% (inactive),
Cc1nc(N=Nc2ccc(C(=O)O)cc2)c(COP(=O)(O)O)c(C=O)c1O,-35.9% (inactive),
COCc1nc2c([nH]1)c(=O)n(C)c(=O)n2CC(C)C,-31.8% (inactive),
CCCCCCCC/C=C\CCCCCCCC(=O)NCCc1ccc(O)c(O)c1,-82.1% (inactive),
CN1CCN(c2nc3cc(C(F)(F)F)ccc3n3cccc23)CC1,-33.3% (inactive),
c1ccc(C(NCCNC(c2ccccc2)c2ccccc2)c2ccccc2)cc1,,5.01 µM (active)
N[C@H](C(=O)O)c1cc(O)cc(O)c1,,inactive
O=C1NC(=O)c2cc(Nc3ccccc3)c(Nc3ccccc3)cc21,-74.8% (inactive),
COc1cc(/C=C(\C#N)C(=O)c2ccc(O)c(O)c2)cc(I)c1O,-49.5% (inactive),
COc1ccc2c(c1)c(CC(=O)O)c(C)n2Cc1ccc(Cl)cc1,-31% (inactive),
S=C(S)N1CCCC1,-44.9% (inactive),
NC(=O)c1ccccc1,-41.7% (inactive),
CCCOC(=O)c1c(-c2ccccc2)nc(CC)c(C(=O)SCC)c1CCC,-89.6% (inactive),
N#C/C(=C\c1ccc(O)c(O)c1)C(=O)NCCc1ccccc1,-82.2% (inactive),
CCCCOC(=O)NS(=O)(=O)c1sc(CC(C)C)cc1-c1ccc(Cn2c(CC)nc3c(C)cc(C)nc32)cc1,-81.9% (inactive),
Cc1ccc([N+](=O)[O-])cc1S(=O)(=O)N(C)C,-37.4% (inactive),
CCCc1c(-c2ccc(O)cc2)nn(-c2ccc(O)cc2)c1-c1ccc(O)cc1,-83.4% (inactive),
N=C(N)SCCN,-73.1% (inactive),
Clc1nccc2c1ccc1ccccc12,-47.9% (inactive),
N#CC(C#N)=C(N)/C(C#N)=C/c1ccc(O)cc1,-60.4% (inactive),

Compound,"activity change, positive = activation",Potency
CCSC(=N)N,-30.5% (inactive),
Nc1ccc(-c2nc3ccc(-c4nc5ccc(N)cc5[nH]4)cc3[nH]2)cc1,-80.8% (inactive),
Nc1ccc(N2C(=O)c3ccccc3C2=O)c(Cl)c1,-94.3% (inactive),
CCN(CC)CCCCCCCCOC(=O)c1cc(OC)c(OC)c(OC)c1,-42.9% (inactive),
Cc1nc(N=Nc2cc(S(=O)(=O)O)c3cc([N+](=O)[O-])cc(S(=O)(=O)O)c3c2)c(COP(=O)(O)O)c(C=O)c1O,-30.1% (inactive),
CC(=O)NCCc1c[nH]c2ccc(O)cc12,,inactive
CC(C)[C@H](NC(=O)OCc1ccccc1)C(=O)N[C@H](C=O)Cc1ccccc1 (Cbz-Val-Phe-aldehyde),-80.4% (inactive),
Nc1ccc2c3c(cccc13)C(=O)NC2=O,-46.8% (inactive),
Cn1c(=O)c2[nH]c(C3CCCC3)nc2n(C)c1=O,-60.9% (inactive),
CCCCCCCCCCC(C)(C)C(=O)Nc1c(OC)cc(OC)cc1OC,-82.2% (inactive),
c1ccc2nc(C3=NCCN3)ccc2c1,-36.1% (inactive),
O=S(=O)(c1cccc2c(Cl)cccc12)N1CCCNCC1,,inactive
O=c1[nH]c(=S)[nH]c(-c2ccccc2)c1Cc1c(O)ccc2ccccc12,-42.7% [at 11.4 µM] (inactive),
CN(C)S(=O)(=O)c1ccc2c(c1)/C(=C/c1cc3c([nH]1)CCCC3)C(=O)N2,-84.9% (inactive),
CCCCCCN(CCCCCC)C(=O)Cc1c(-c2ccc(F)cc2)[nH]c2ccccc12,-109% (inactive),
N=C(N)SCCc1cnc[nH]1,,inactive
c1ccc2c(c1)CC(N1CCN(c3cccc4c3OCCO4)CC1)C2,,25.1 µM (active)
Nc1ncnc2c1c(-c1ccc(Oc3ccccc3)cc1)cn2C1CCCC1,,3.16 µM (active)
Nc1ncnc2c1ncn2C1CCCC1,-33% (inactive),
NC[C@@H]1O[C@H](c2ccccc2)Cc2c1ccc(O)c2O,-45.2% (inactive),
